# Measured values reported in PubChem BioAssay (EPA / NIEHS).
# Inconclusive results are not listed. Activity calls are given as the source filed them. The calls were made as follows: active = hit-call score of the fitted dose curve at least 0.9, where 1 is the maximum; inconclusive = response in the unintended direction; inactive = score below 0.9.
# Biological target: Tyrosine-protein phosphatase non-receptor type 12 (Homo sapiens) (UniProt Q05209)
# Assay: NVS_ENZ_hPTPN12: NovaScreen (NVS) Enzymatic Assay for human Protein Tyrosine Phosphatase Non-receptor Type 12 (PTPN12) (AID 2283204)
# Summary of the method: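 Single-concentration duplicates (25 uM) preceded singleton concentration-response up to 50 uM for chemicals passing threshold. Cell-free recombinant PTPN12 activity was read 1.33 h after dosing via fluorescence after mobility-shift separation; loss of signal versus DMSO.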
row,Compound,outcome
1,ClC1=C(Cl)C2(Cl)C3C(Cl)C(Cl)CC3C1(Cl)C2(Cl)Cl (stereo unspecified),inactive
2,CC(C)(C)OOC(C)(C)C,inactive
3,O=C(O)C(Cl)Cl,inactive
4,O=P1(N(CCCl)CCCl)NCCCO1 (stereo unspecified),inactive
5,O=c1ssc(Cl)c1Cl,inactive

# Biological target: human Protein Tyrosine Phosphatase Non-receptor Type 9 (PTPN9), PTPN9 (gene 5780) (UniProt P43378)
# Assay: NVS_ENZ_hPTPN9: NovaScreen (NVS) Enzymatic Assay for human Protein Tyrosine Phosphatase Non-receptor Type 9 (PTPN9) (AID 2283209)
# Summary of the method: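 Sf9-expressed enzyme in a cell-free assay, fluorescence read 1.33 h after dosing with mobility-shift separation of substrate and product. Tested at 25 uM in duplicate, then up to 50 uM; signal loss versus DMSO.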
Compound,outcome,AC50
OCC1CO1 (stereo unspecified),inactive,–
CN(C)C(=O)Cl,–,41.7 µM (active)
CCC(C)(C)c1ccc(O)cc1,–,42.1 µM (active)

# Biological target: human Protein Tyrosine Phosphatase Non-receptor Type 6 (PTPN6), PTPN6 (gene 5777) (UniProt P29350)
# Sequence (P29350 whole entry, looked up): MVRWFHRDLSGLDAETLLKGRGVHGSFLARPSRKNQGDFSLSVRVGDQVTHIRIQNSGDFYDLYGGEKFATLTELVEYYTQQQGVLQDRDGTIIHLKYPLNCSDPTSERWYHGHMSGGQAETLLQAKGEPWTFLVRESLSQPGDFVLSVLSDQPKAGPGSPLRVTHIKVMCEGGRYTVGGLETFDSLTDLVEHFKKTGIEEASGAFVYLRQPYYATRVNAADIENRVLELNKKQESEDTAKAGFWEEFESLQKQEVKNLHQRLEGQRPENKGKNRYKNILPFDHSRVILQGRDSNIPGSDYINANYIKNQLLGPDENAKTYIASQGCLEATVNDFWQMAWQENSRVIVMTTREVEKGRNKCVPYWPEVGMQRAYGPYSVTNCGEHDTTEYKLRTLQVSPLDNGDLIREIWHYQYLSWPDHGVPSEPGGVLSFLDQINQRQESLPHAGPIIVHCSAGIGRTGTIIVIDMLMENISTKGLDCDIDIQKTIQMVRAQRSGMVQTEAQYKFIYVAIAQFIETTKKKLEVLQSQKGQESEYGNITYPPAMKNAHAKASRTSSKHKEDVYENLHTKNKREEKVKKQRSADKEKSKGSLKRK
# Assay: NVS_ENZ_hPTPN6: NovaScreen (NVS) Enzymatic Assay for human Protein Tyrosine Phosphatase Non-receptor Type 6 (PTPN6) (AID 2283210)
# Summary of the method: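 Recombinant human PTPN6 from SF9 cells, enzyme activity followed by fluorescence after mobility-shift separation of substrate and product at 1.33 h. Chemicals first tested at a single 25 uM in duplicate, then confirmed across concentration series; loss of signal relative to DMSO.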
row,Compound,outcome
1,ClC(Cl)c1ccccc1,inactive
2,CC(C)(C)OOC(C)(C)C,inactive
3,O=C(O)C1C(C(=O)O)C2(Cl)C(Cl)=C(Cl)C1(Cl)C2(Cl)Cl (stereo unspecified),inactive
4,c1nc[nH]n1,inactive
5,CCOS(=O)(=O)OCC,inactive
6,[N-]=[N+]=[N-],inactive
7,CN(C)C(=O)Cl,inactive

# Biological target: human Protein Tyrosine Phosphatase Receptor Type C (PTPRC), PTPRC (gene 5788) (UniProt P08575)
# Sequence (P08575 whole entry, looked up): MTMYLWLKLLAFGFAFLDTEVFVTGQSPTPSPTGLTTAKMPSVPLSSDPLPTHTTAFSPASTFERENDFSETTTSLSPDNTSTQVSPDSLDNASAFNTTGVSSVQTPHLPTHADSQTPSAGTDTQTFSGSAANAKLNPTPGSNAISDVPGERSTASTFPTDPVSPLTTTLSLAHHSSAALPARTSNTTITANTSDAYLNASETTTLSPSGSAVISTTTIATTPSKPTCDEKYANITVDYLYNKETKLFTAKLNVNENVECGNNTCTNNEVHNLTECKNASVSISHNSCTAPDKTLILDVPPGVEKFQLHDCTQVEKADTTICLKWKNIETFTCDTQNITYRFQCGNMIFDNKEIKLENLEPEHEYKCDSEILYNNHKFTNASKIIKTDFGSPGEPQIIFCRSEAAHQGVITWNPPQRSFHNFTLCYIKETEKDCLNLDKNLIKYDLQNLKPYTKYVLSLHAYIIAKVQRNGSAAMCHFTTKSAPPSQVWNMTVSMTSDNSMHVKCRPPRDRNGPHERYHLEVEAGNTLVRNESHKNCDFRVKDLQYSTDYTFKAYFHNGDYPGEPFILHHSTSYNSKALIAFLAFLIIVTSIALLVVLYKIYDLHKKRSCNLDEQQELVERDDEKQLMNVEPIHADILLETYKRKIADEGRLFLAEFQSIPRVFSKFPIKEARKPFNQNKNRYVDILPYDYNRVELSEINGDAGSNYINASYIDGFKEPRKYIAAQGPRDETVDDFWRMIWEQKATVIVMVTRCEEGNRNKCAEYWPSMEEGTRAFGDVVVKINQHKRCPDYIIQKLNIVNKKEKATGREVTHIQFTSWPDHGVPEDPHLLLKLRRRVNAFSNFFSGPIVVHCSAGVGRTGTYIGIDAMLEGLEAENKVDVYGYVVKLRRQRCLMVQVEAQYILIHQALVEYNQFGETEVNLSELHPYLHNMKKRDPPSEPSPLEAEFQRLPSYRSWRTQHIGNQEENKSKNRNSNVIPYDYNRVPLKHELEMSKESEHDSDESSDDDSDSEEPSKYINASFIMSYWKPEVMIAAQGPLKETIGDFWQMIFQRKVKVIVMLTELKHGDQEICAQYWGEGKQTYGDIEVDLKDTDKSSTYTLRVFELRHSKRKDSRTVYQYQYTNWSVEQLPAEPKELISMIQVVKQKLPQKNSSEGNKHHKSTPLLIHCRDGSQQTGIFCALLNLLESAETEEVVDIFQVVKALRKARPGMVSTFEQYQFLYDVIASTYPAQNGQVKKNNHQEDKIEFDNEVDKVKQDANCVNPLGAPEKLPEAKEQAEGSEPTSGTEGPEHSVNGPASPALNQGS
# Assay: NVS_ENZ_hPTPRC: NovaScreen (NVS) Enzymatic Assay for human Protein Tyrosine Phosphatase Receptor Type C (PTPRC) (AID 2283212)
# Summary of the method: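 Absorbance-based phosphatase activity of human PTPRC protein extracted from yeast was measured 1 h post-dosing. Compounds first tested at 25 uM in duplicate, then those passing threshold in singleton concentration series to 50 uM.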
Compound,AC50,outcome
CCCCN(CCCC)SN(C)C(=O)Oc1cccc2c1OC(C)(C)C2,7.97 µM (active),–
Cc1ccc(N)cc1N,32.2 µM (active),–
Cc1ccc(O)cc1C,–,inactive
Nc1ccc2ccccc2c1,12.3 µM (active),–
O=P1(N(CCCl)CCCl)NCCCO1 (stereo unspecified),–,inactive

# Biological target: human Rho Associated Coiled-coil Containing Protein Kinase 1 (ROCK1), ROCK1 (gene 6093) (UniProt Q13464)
# Assay: NVS_ENZ_hROCK1: NovaScreen (NVS) Enzymatic Assay for human Rho Associated Coiled-coil Containing Protein Kinase 1 (ROCK1) (AID 2283214)
# Summary of the method: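 Compounds first run in duplicate at 25 uM against recombinant human ROCK1, then followed in concentration series. Kinase activity was read 1 h post-dosing by fluorescence with mobility-shift separation, as signal loss relative to DMSO.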
row,Compound,outcome
1,CCOc1ccc(C(C)(C)COCc2cccc(Oc3ccccc3)c2)cc1,inactive
2,O=P(Oc1ccccc1)(Oc1ccccc1)Oc1ccccc1,inactive
3,Cc1ccc([N+](=O)[O-])cc1C,inactive

# Biological target: human Sirtuin 1 (SIRT1), SIRT1 (gene 23411) (UniProt Q96EB6)
# Sequence (Q96EB6 whole entry, looked up): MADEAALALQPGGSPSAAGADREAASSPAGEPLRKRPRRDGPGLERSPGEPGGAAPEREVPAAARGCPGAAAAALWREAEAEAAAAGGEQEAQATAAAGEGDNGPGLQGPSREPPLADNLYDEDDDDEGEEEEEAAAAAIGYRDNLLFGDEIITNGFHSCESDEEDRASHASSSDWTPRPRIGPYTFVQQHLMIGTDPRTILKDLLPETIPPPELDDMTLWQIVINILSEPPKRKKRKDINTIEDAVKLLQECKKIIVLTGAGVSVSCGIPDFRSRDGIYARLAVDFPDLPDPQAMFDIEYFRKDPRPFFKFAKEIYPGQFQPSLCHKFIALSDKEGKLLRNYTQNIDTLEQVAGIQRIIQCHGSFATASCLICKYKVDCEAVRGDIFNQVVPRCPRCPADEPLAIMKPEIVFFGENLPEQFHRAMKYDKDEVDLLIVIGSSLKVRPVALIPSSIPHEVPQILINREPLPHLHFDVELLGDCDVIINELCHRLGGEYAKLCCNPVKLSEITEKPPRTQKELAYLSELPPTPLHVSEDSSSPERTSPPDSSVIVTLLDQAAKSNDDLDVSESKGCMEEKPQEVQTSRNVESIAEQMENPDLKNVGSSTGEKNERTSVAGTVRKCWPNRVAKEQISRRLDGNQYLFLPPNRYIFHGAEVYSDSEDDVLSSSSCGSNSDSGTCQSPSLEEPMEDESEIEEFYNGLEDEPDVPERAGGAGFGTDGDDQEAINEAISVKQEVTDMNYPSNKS
# Assay: NVS_ENZ_hSIRT1: NovaScreen (NVS) Enzymatic Assay for human Sirtuin 1 (SIRT1) (AID 2283219)
# Summary of the method: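 Cell-free recombinant SIRT1 with a fluorescent substrate; substrate and product separated by electrophoretic mobility shift and read by fluorescence intensity, 1 h after dosing. Primary screen at 25 uM in duplicate; hits re-run in concentration-response up to 50 uM, relative to DMSO.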
row,Compound,outcome
1,CC(Cl)(Cl)C(=O)O,inactive
2,CCOc1ccc(C(C)(C)COCc2cccc(Oc3ccccc3)c2)cc1,inactive
3,CSC(C)(C)C=NO,inactive
4,O=P1(N(CCCl)CCCl)NCCCO1 (stereo unspecified),inactive
5,Cc1ccc([N+](=O)[O-])cc1C,inactive

# Biological target: human Tyrosine Protein Kinase Receptor Tie-2 (Tie2), TEK (gene 7010) (UniProt Q02763)
# Sequence (Q02763 whole entry, looked up): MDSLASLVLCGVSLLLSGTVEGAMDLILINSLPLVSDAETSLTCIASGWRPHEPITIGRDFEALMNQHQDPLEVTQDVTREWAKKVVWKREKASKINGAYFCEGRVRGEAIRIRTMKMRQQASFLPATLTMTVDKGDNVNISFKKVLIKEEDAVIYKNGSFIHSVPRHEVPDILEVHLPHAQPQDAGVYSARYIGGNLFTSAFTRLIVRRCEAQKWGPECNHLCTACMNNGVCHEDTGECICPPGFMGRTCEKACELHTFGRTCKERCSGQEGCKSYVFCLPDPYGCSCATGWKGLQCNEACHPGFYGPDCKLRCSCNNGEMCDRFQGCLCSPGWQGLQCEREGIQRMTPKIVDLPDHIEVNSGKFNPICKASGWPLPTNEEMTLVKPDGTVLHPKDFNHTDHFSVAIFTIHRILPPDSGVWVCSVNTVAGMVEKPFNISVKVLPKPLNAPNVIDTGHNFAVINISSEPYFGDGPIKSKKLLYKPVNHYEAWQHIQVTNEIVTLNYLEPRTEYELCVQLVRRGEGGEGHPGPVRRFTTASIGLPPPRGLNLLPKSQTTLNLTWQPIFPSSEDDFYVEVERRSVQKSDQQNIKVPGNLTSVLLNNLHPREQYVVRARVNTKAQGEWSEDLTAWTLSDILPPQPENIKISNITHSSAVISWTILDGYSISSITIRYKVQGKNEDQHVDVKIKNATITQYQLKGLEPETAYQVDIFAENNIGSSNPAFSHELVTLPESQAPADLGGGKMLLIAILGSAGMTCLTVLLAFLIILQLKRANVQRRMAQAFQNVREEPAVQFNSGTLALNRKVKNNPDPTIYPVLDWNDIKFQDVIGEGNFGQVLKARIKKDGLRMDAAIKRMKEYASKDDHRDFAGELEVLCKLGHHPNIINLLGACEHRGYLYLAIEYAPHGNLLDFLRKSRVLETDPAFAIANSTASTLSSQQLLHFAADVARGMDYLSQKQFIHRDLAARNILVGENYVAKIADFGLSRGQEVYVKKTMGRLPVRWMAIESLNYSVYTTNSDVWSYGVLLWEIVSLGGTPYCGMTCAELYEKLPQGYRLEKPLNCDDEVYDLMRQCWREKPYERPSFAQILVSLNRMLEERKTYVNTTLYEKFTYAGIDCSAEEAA
# Assay: NVS_ENZ_hTie2: NovaScreen (NVS) Enzymatic Assay for human Tyrosine Protein Kinase Receptor Tie-2 (Tie2) (AID 2283225)
# Summary of the method: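 Substrate and product were separated by mobility shift and detected by fluorescence after a 1-hour reaction with recombinant Tie2. Chemicals passing a 25 uM single-point screen were titrated to a maximum of 50 uM. Results were normalized to DMSO baseline.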
row,Compound,outcome
1,CC(C)(C)OOC(C)(C)C,inactive
2,CSC(C)(C)C=NO,inactive
3,O=P1(N(CCCl)CCCl)NCCCO1 (stereo unspecified),inactive
4,O=c1ssc(Cl)c1Cl,inactive
5,CC1(C)CN=C(NN=C(/C=C/c2ccc(C(F)(F)F)cc2)/C=C/c2ccc(C(F)(F)F)cc2)NC1,inactive

# Biological target: rabbit Imidazoline 2 Central (I2C), CKB (gene 100009085) (UniProt P00567)
# Assay: NVS_ENZ_rabI2C: NovaScreen (NVS) Enzymatic Assay for rabbit Imidazoline 2 Central (I2C) (AID 2283228)
# Summary of the method: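 Rabbit brain membranes, cell-free; readout by filter-based scintillation counting 1.5 hours after dosing, loss of signal vs DMSO. Initial duplicate test at 25 uM, then concentration-response with 50 uM top concentration.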
Compound,outcome,AC50
Cc1cccc(N)c1,inactive,–
Cc1ccc(N)cc1N,inactive,–
Nc1ccc2ccccc2c1,–,13.7 µM (active)

# Biological target: human Vascular Endothelial Growth Factor Receptor 2 (VEGFR2), KDR (gene 3791) (UniProt P35968)
# Sequence (P35968 whole entry, looked up): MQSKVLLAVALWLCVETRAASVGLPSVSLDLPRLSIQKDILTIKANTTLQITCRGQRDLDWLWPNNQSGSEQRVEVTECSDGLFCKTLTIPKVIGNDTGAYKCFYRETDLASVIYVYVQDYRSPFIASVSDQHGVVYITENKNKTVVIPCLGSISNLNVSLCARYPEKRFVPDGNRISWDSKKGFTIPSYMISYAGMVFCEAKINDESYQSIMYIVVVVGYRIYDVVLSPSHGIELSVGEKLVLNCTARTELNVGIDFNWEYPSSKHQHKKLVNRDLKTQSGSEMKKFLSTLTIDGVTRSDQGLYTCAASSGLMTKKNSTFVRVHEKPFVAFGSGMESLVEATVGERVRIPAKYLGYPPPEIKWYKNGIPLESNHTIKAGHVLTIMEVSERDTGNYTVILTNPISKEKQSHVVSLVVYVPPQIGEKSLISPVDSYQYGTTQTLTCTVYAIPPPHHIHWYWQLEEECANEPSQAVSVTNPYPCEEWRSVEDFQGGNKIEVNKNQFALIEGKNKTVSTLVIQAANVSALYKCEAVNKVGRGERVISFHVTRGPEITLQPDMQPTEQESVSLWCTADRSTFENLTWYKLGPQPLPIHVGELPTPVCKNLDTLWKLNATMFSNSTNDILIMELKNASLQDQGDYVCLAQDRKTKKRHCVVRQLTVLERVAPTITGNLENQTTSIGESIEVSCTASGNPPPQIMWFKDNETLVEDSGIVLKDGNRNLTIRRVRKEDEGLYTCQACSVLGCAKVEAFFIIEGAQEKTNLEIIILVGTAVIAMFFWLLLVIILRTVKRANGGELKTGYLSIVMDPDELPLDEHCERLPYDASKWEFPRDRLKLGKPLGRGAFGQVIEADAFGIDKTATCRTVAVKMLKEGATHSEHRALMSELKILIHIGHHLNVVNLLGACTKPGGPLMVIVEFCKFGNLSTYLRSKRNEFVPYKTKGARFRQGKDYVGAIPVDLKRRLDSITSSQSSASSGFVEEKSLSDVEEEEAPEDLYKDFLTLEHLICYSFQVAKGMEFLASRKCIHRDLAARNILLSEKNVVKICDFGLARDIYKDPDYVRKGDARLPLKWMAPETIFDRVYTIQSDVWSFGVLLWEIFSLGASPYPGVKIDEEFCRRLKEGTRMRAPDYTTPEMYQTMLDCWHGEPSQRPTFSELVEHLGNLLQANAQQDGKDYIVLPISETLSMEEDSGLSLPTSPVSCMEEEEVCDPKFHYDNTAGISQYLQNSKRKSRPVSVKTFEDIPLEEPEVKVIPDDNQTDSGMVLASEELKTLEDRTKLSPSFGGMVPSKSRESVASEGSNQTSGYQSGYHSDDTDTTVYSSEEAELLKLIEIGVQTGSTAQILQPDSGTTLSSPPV
# Assay: NVS_ENZ_hVEGFR2: NovaScreen (NVS) Enzymatic Assay for human Vascular Endothelial Growth Factor Receptor 2 (VEGFR2) (AID 2283230)
# Summary of the method: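 Cell-free recombinant VEGFR2 kinase, fluorescent substrate with electrophoretic mobility-shift separation; read 1 h after dosing. Screened at 25 uM in duplicate, hits to concentration-response up to 50 uM; loss-of-signal versus DMSO.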
row,Compound,outcome
1,CCCCN(CCCC)SN(C)C(=O)Oc1cccc2c1OC(C)(C)C2,inactive
2,ClC1=C(Cl)C2(Cl)C3C(Cl)C(Cl)CC3C1(Cl)C2(Cl)Cl (stereo unspecified),inactive
3,Cc1cccc(N)c1,inactive
4,O=c1ssc(Cl)c1Cl,inactive
5,CCCN(CCC)c1c([N+](=O)[O-])cc(C(C)C)cc1[N+](=O)[O-],inactive

# Biological target: sheep Cyclooxygenase-2 (Cox2), PTGS2 (gene 443460) (UniProt P79208)
# Assay: NVS_ENZ_oCOX2: NovaScreen (NVS) Enzymatic Assay for sheep Cyclooxygenase-2 (Cox2) (AID 2283231)
# Summary of the method: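 Compounds were first run at 25 uM in duplicate against tissue-extracted ovine COX-2; those passing a preset inhibition threshold went to singleton concentration-response testing with a 50 uM maximum. Read-out: absorbance at 0.66 hour.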
Compound,AC50,outcome
O=[N+]([O-])c1ccc(Cl)c(Cl)c1,18.5 µM (active),–
Nc1ccc2ccccc2c1,7.93 µM (active),–
c1ccc(OP(Oc2ccccc2)Oc2ccccc2)cc1,–,inactive
CC1(C)CN=C(NN=C(/C=C/c2ccc(C(F)(F)F)cc2)/C=C/c2ccc(C(F)(F)F)cc2)NC1,17.4 µM (active),–

# Biological target: rat Catechol-O-Methyl Transferase (COMT), Comt (gene 24267) (UniProt P22734)
# Assay: NVS_ENZ_rCOMT: NovaScreen (NVS) Enzymatic Assay for rat Catechol-O-Methyl Transferase (COMT) (AID 2283235)
# Summary of the method: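 Rat dorsal striatum extract served as COMT source; product quantified by HPLC/spectrophotometry, read at 0 h after dosing. Primary single-concentration screen at 25 uM, followed by concentration series to a 50 uM maximum.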
row,Compound,outcome
1,CSC(C)(C)C=NO,inactive
2,CCCCc1ccccc1,inactive
3,CC(Cc1ccc(OCC(=O)O)cc1)NCC(O)c1csc(C(F)(F)F)n1 (stereo unspecified),inactive

# Biological target: rat Constitutive Nitric Oxide Synthase (CNOS), Nos1 (gene 24598) (UniProt P29476)
# Assay: NVS_ENZ_rCNOS: NovaScreen (NVS) Enzymatic Assay for rat Constitutive Nitric Oxide Synthase (CNOS) (AID 2283236)
# Summary of the method: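 Single 25 uM duplicate screen, then concentration series to 50 uM for chemicals meeting threshold. Rat brain membrane-derived CNOS activity detected radiometrically by filtration and scintillation counting, 1 h after compound addition; DMSO as baseline.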
Compound,AC50,outcome
Cc1ccc(N)cc1N,6.59 µM (active),–
ClC(Cl)(Cl)c1ccccc1,–,inactive
[N-]=[N+]=[N-],–,inactive
